Source: PubChem BioAssay (NCATS)
Where “and” joins values, the source holds several entries; their conditions need not be identical. Identical values can stand only once. Results filed as inconclusive are left out. Entries that show only a call come without a potency. Calls of active or inactive are those of the source. Calls come from the whole dose curve; as a rule, active = well fitted cell-killing curve with a large enough effect; inconclusive = small, poorly fitted or top-dose-only effect; inactive = flat fitted curve, though single readings scatter. Peptide text beside a SMILES is read from it. * marks the point of attachment. Cbz = O=C(OCc1ccccc1)*

Experiment: Cellular viability qHTS for adrenocortical cancer (ACC) cell line NCI-H295R (AID 1963990); note: nearly all actives have a fitted effect of over 60% in size
Conditions: CellTiter-Glo ATP luminescence, 48 h; series mostly up to 46.1 µM
Description: PI: Naris Nilubol, MD Surgical Oncology Program, National Cancer Institute (NCI) National Institute of Health (NIH), Bethesda, Maryland Adrenocortical cancer (ACC) is a rare malignancy with poor survival outcomes and few treatment options. Currently, mitotane is the only FDA-approved therapy for ACC. Although adjuvant radiation therapy is rarely utilized, it has the potential to improve survival in select cases. Through a quantitative high-throughput drug screen (qHTS), we identified auranofin (AF), a thioredoxin reductase (TXNRD) inhibitor, as a promising candidate drug. This study aims to evaluate whether AF can enhance the efficacy of radiation therapy in the treatment of ACC. Two human ACC cell lines, SW-13 and NCI-H295R, were screened using the National Center for Advancing Translational Sciences (NCATS) Pharmaceutical Collection (NPC) and the Mechanism Interrogation PlatE (MIPE) library (~4,991 compounds). CellTiter-Glo (Cat # G7570, Promega, Madison, WI) was utilized to measure cell viability. Described herein are the results of the corresponding viability assay.
PROTOCOL TABLE (as described by Inglese J, Shamu CE and Guy RK. 2007) SEQUENCE No. (e.g., 1, 2, 3, etc.); […] (e.g., Cells, Incubation, Reagent, etc.); VALUE; DESCRIPTION. 1; Cells; 5 uL; white, solid-bottom, 1536-well tissue-culture treated plates. 2; Time; overnight culture at 37C with 5% CO2. 3; Compounds and control; 23 nL; Kalypsis pin tool (Wako USA) equipped with a 1536-well pin head to transfer to the assay plates. 4; Time; 48 hours; 37C with 5% CO2. 5; Reagent; 4 uL; CellTiter-Glo luminescent substrate mix. 6; Time; 20 min at room temperature. 7; Detection; Luminescence; ViewLux plate reader NOTES (numbers refer to Sequence numbers above) 1. NCI-H295R cells were harvested from a T175 flask and resuspended in ITS-supplemented DMEM serum-free medium at a concentration of 300 000 cells/mL. Then 5 uL of resuspended cells were dispensed into each well of white, solid-bottom, 1536-well tissue-culture-treated plates using a multidrop combi dispenser. The plates were covered with stainless steel gasket lids. 2-3. The plates were cultured overnight at 37C with 5% CO2. Twenty-three nL of compounds (eight selected concentrations from the NPC / MIPE) or positive control (10 mM stock of bortezomib) in DMSO was transferred to each well of the assay plate using a pin tool (Kalypsys, San Diego, CA, USA). The final concentration of the compounds in the 5 uL assay volume ranged from 0.5 nM to 46 uM. 4-6. After 48 hours of incubation at 37C and 5% CO2, 4 uL of CellTilter-Glo luminescent substrate mix (Promega, Madison, WI, USA) was added to each well. Then the plates were incubated for 20 minutes at room temperature. 7. After incubation, luminescence was measured using a ViewLux plate reader (PerkinElmer, Waltham, MA, USA) with a clear filter was used to measure the number of metabolically competent cells. To determine compound activity in the qHTS assay, the titration-response data for each sample was plotted and modeled by a four-parameter logistic fit yielding IC50 and efficacy (maximal response) values. Raw plate reads for each titration point were normalized relative to positive control ([…], 100% inhibition) and DMSO-only wells (basal, 0%). REFERENCES: Inglese J, Shamu CE and Guy RK, Reporting data from high throughput screening of small molecule libraries, Nature Chemical Biology, 2007, 3(8): 438-441. doi.org/10.1038/nchembio0807-438.

| SMILES | Potency |
| --- | --- |
| CN1C(C)(C)CCCC1(C)C | inactive |
| O=C(O)C[C@H](O)C[C@H](O)/C=C/c1c(C2CC2)nc2ccccc2c1-c1ccc(F)cc1 | 3.55 µM (active) |
| COc1cc(N2CCC(N3CCN(C)CC3)CC2)ccc1Nc1ncnc(Nc2ccccc2S(=O)(=O)C(C)C)n1 | 8.91 µM (active) |
| CNC1(C)C2CCC(C2)C1(C)C (stereo not given) | inactive |
| CCOCOC[C@H](C[C@H](C)C(=O)NO)NC(=O)c1ccc(Oc2ccccc2)cc1 | inactive |
| Cc1nnc(SCC2=C(C(=O)O)N3C(=O)[C@@H](NC(=O)Cn4cnnn4)[C@H]3SC2)s1 | inactive |
| CNC(=O)c1cc(Oc2ccc(NC(=O)Nc3ccc(Cl)c(C(F)(F)F)c3)cc2)ccn1 | 11.2 µM (active) and 10.3 µM (active) |
| CCOC(=O)NNc1nncc2ccccc12 | inactive |
| Cn1cc(-c2ccc(S(=O)(=O)n3ccc(/C=C/C(=O)Nc4ccccc4N)c3)cc2)cn1 | 0.891 µM (active) |
| CC(C)(Oc1ccc(Cl)cc1)C(=O)O | inactive |
| CC(=O)NCc1c(I)c(NC(C)=O)c(I)c(C(=O)O)c1I | inactive |
| OC(Cn1cncn1)(Cn1cncn1)c1ccc(F)cc1F | inactive |
| CCN1CCN(CC(=O)Nc2ccc(-c3cccc4c(=O)cc(N5CCOCC5)oc34)c3sc4ccccc4c23)CC1 | 7.15 µM (active) |
| CC1(C)S[C@@H]2[C@H](NC(=O)[C@H](N)c3ccccc3)C(=O)N2[C@H]1C(=O)O | inactive |
| CCS(=O)(=O)c1ccc(OC)c(C(=O)OC)c1 | inactive |
| CN(C)C/C=C(/c1ccc(Br)cc1)c1cccnc1 | inactive |
| CCCNC(=O)NS(=O)(=O)c1ccc(Cl)cc1 | inactive |
| NC(=O)N[C@@H](CCC(=O)O)C(=O)O | inactive |
| Nc1ccc(C(=O)c2cc3c(ccc4ccccc43)[nH]2)cc1 | 2.51 µM (active) |
| Nc1c2c(nc3ccccc13)CCCC2O (stereo not given) | inactive |

| SMILES | Potency |
| --- | --- |
| Cc1cc(NS(=O)(=O)c2ccc(N)cc2)no1 | inactive |
| CN[C@@H](C)C(=O)N[C@H](C(=O)N1CCC[C@H]1C(=O)Nc1sc(-c2ncco2)nc1-c1ccccc1)C1CCCCC1 | inactive |
| O=C(O)Cc1ccc(OCCNC[C@H](O)c2ccccc2)cc1 | inactive |
| Cc1nc(NC(=O)N2CCC[C@H]2C(N)=O)sc1-c1ccnc(C(C)(C)C(F)(F)F)c1 | 11.2 µM (active) |
| NS(=O)(=O)NCCNc1nonc1C(=Nc1ccc(F)c(Br)c1)NO | inactive |
| N#C/C(=C(/N)Sc1ccc(N)cc1)c1ccccc1C(F)(F)F | inactive |
| CS(=O)(=O)N1CCN(Cc2cc3nc(-c4cccc5[nH]ncc45)nc(N4CCOCC4)c3s2)CC1 | 2.24 µM (active) |
| CC1(c2ccccc2)OC(C(=O)O)=CC1=O (stereo not given) | inactive |
| CN(C)C/C=C/C(=O)Nc1ccc(C(=O)Nc2cccc(Nc3ncc(Cl)c(-c4c[nH]c5ccccc45)n3)c2)cc1 | 0.562 µM (active) |
| Cc1ccc(-c2ccc3c(ccc4sc5c(c43)NC[C@@H](C)NC5=O)n2)cn1 | 28.2 µM (active) |
| CC(C)C[C@@H](C=O)NC(=O)[C@H](CC(C)C)NC(=O)[C@H](CC(C)C)NC(=O)OCc1ccccc1 (Cbz-Leu-Leu-Leu-aldehyde) | 1.26 µM (active) |
| COc1cc2c(cc1OC)C(=O)CC2 | inactive |
| CC(C)(C)NC(=O)c1cncn1C1CCN(c2ccc(-c3nnc(C(F)(F)F)o3)cn2)CC1 | 2.82 µM (active) |
| COC(=O)Nc1ccc(-c2nc(N3CCOCC3)c3cnn(C4CCN(C(=O)OC)CC4)c3n2)cc1 | 2.51 µM (active) |
| CC(O)COc1ccccc1 (stereo not given) | inactive |
| CCN1CC(CCN2CCOCC2)C(c2ccccc2)(c2ccccc2)C1=O (stereo not given) | inactive |
| COCCCc1sc(-c2ccccc2)nc1C(=O)Nc1ccccc1-c1nc2cc(CN3CCCC3)cnc2s1 | inactive |
| Oc1c(Br)cc(Br)c2cccnc12 | 1.64 µM (active) |
| CCN1CCCC(OC(=O)C(c2ccccc2)c2ccccc2)C1 (stereo not given) | inactive |
| C[C@@H](Oc1cc(-c2cnn(C3CCNCC3)c2)cnc1N)c1c(Cl)ccc(F)c1Cl | 3.16 µM (active) |
